Test results taken from PubChem BioAssay AID504332 (National Center for Advancing Translational Sciences (NCATS), 2011).
“And” between values parts separate entries of the source, which are not always exact repeats. Equal entries are not always repeated. In all, about 350,000 compounds went through this assay and about 31,000 (8.9%) were called active. Inconclusive results (about 15%) are left out. Calls come from the whole dose curve; as a rule, active = well fitted inhibition curve with a large enough effect; inconclusive = small, poorly fitted or top-dose-only effect; inactive = no such curve, though single readings can be large or run the other way. The full list was thinned out, with actives kept by preference. Where a structure was tested more than once in an assay, its records may differ in their call.

Target: Histone-lysine N-methyltransferase EHMT2 (Homo sapiens) (UniProt Q96KQ7)
Assay: qHTS Assay for Inhibitors of Histone Lysine Methyltransferase G9a; note: nearly all actives have a fitted effect of over 75% in size
Conditions: G9a H3K9 monomethylation, AlphaScreen, 2 h; series mostly up to 102 µM; activity, negative = inhibition: at the top concentration
Method in brief: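 Methyltransferase reactions run at room temperature for 2 h (20 nM enzyme, 500 nM biotin-H3K9 peptide, 20 uM SAM) after a 15 min compound preincubation; product detected by AlphaScreen beads and anti-H3K9me1 antibody.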
% is set by controls: 0 for no effect and ±100 for the full control effect; potency is the fitted concentration of half-maximal effect.

Chain of Histone-lysine N-methyltransferase EHMT2 (Homo sapiens) (Q96KQ7 913-1193 limits assumed): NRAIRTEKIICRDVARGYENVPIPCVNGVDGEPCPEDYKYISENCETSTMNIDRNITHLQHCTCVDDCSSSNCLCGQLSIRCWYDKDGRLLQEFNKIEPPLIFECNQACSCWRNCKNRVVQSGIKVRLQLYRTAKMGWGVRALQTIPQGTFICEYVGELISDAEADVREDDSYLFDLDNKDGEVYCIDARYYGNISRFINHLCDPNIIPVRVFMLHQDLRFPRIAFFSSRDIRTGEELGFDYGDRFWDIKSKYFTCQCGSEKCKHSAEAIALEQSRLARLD

Structure (SMILES)	activity, negative = inhibition	Potency
CC(C)c1ccc(OCC(=O)N2CCCN(C)CC2)cc1	-4.39% (inactive)	
OC(CNC1CCCCC1)c1ccccc1 (configuration not stated)	2.5% [at 12.7 µM] (inactive)	
Nc1ccc([N+](=O)[O-])cc1	6.3% [at 0.501 µM] (inactive)	
O=C(CN1CCCC1=O)NCCc1ccccc1	27.1% [at 12.7 µM] (inactive)	
CCOP(=O)(OCC)C(NC(=O)c1ccc(OC)cc1)C(Cl)(Cl)Cl (configuration not stated)	13.5% (inactive)	
CCOC(=O)C1=C(C)OC(N)=C(C(=O)OC)C12C(=O)Nc1ccc(Br)cc12 (configuration not stated)	8.25% [at 2.33 µM] (inactive)	
O=C(COC(=O)c1ccccc1)Nc1ccc(Cl)cc1C(=O)c1ccccc1	0.53% (inactive)	
CCN1C(=O)C(=Cc2c(C)n(CC(=O)NCC3CCCO3)c3ccccc23)C(=O)N(CC)C1=S (configuration not stated)		39.8 µM (active)
CN(C)C(=O)Oc1cc(=O)n2c3c(cccc13)CCC2	-1.41% [at 59 µM] (inactive)	
C/C=C/CC1(CC)C(=O)NC(=S)NC1=O	-10.4% (inactive)	
CN1CCCC(=C(c2cccs2)c2cccs2)C1	-17.6% [at 12.7 µM] (inactive)	
COC(=O)C1=C(c2ccc(F)cc2OCc2ccccc2)C[C@@H]2CC[C@H]1N2C(=O)NCc1ccc(OC)c(OC)c1	-8.71% [at 0.501 µM] (inactive)	
COc1ccc(CN2CCN(c3ccccc3F)CC2)c(OC)c1		11.2 µM (active)
COc1ccc(-n2c(-c3ccccc3)nc3ccccc3c2=O)cc1	-4.54% (inactive)	
CCOC(=O)c1c(-c2ccccc2)oc2ccc(OC(=O)N(C)C)cc12	6.28% [at 12.7 µM] (inactive)	
O=C(CSC1c2ccccc2-c2ccccc21)N/N=C/c1ccccc1	3.19% (inactive)	
Fc1ccc(C2N3CCCN23)cc1 (configuration not stated)	-3.98% (inactive)	
CCCC(C)n1[nH]c(=O)c2c1NC(=O)CSC2c1ccc(OC)c(OC)c1 (configuration not stated)	16.5% [at 59 µM] (inactive)	
COC(=O)N1C(c2ccccc2)C1c1ccccc1 (configuration not stated)	35.5% (inactive)	
CC(C)c1ccc(O)c(CN2CCN(c3ccccc3)CC2)c1	1.64% (inactive)	
CN(C)c1ccc(/C=C2\CC3C4CC=C5CC(O)CCC5(C)C4CCC3(C)C2=O)cc1 (configuration not stated)	18.3% [at 59 µM] (inactive)	
NCC(O)c1ccc(O)cc1 (configuration not stated)	-5.15% [at 2.33 µM] (inactive) and 25.4% [at 12.7 µM] (inactive)	
CCc1cccc2c(C#N)cn(CC(=O)N3CCOCC3)c12	15.5% [at 12.7 µM] (inactive)	
CCOC(=O)C(NS(=O)(=O)c1ccc(C)cc1)(C(F)(F)F)P(=O)(OCC(C)C)OCC(C)C (configuration not stated)		7.08 µM (active)

Structure (SMILES)	activity, negative = inhibition	Potency
c1csc(CN2CC3(CCNCC3)C2)n1	-16.9% [at 12.7 µM] (inactive)	
CNC(=O)Nc1ccc(C(O)(C(=O)OC)C(F)(F)F)cc1 (configuration not stated)	5.46% (inactive)	
Cc1ccc(-n2c(-c3ccc([N+](=O)[O-])cc3)nc3ccccc3c2=O)cc1	7.18% [at 59 µM] (inactive)	
Cc1ccc(-c2nc3ccccc3c(=O)n2-c2ccc(Br)cn2)cc1	8.78% (inactive)	
CN(C)P(=S)(Nc1ccccc1)C(Cl)(Cl)Cl (configuration not stated)	6.12% (inactive)	
CC(c1ccccc1)(c1ccccc1)c1ccncc1	inactive	
C[N+]1(C)CCOC(O)(c2ccc(-c3ccc(C4(O)C[N+](C)(C)CCO4)cc3)cc2)C1 (configuration not stated)		inactive and 50.1 µM (active) and 20 µM (active)
O=C(COC(=O)Cc1ccccc1)Nc1ccc(F)cc1	7.02% (inactive)	
CC[N+](CC)(CC)CCCCCCCCCC[N+](CC)(CC)CC	2.94% (inactive)	
Fc1ccc(N2CCN(Cc3ccc4c(c3)OCO4)CC2)cc1		8.91 µM (active)
Cc1ccc(-c2nn(CCC#N)cc2C(=O)O)cc1C	4.34% (inactive)	
Cc1cc2ccccn2c1C(C[N+](=O)[O-])c1c(F)cccc1Cl (configuration not stated)		44.7 µM (active)
Nc1ccc(C(=O)N/N=C2/CN3CCC2CC3)cc1	-18.4% (inactive)	
CNC(=S)N/N=C1\C2CN3CCN(C2)CC1(c1ccccc1)C3	29.9% [at 59 µM] (inactive)	
CCC(=NCCCO)c1c(O)n(-c2ccc(OC)cc2)c(=O)[nH]c1=O	2.36% (inactive)	
Cc1cccc(-n2c(O)c(C=NC34CN5CN(CN(C5)C3)C4)c(=O)[nH]c2=O)c1		50.1 µM (active)
O=C(COc1ccc2ccccc2c1)N1CCN(Cc2ccncc2)CC1		6.31 µM (active)
O=c1[nH]c(=O)n(-c2ccc(F)cc2)c(O)c1C=NCCN1CCCCC1	2.18% (inactive)	
CCOP(=O)(OCC)C(NC(=O)NC)C(N)=O (configuration not stated)	8.11% (inactive)	
O=c1[nH]c(=O)n(CCc2ccc(F)cc2)c(O)c1/C=N/N1CCCCC1	-26.9% (inactive)	
COc1ccc(-n2c(O)c(C(C)=Nc3ccc4c(c3)CCC4)c(=O)[nH]c2=O)cc1	-22.6% (inactive)	
Cc1c(C(=O)O)cccc1-n1c(C)cc(/C=C2\C(=O)NC(=O)N(c3ccc4c(c3)OCO4)C2=O)c1C		28.2 µM (active)
CCc1nc2ccccc2c(=O)n1-c1cccc(OC)c1	-1.25% [at 59 µM] (inactive)	
